In all, about 5,500 compounds went through this assay and about 2,000 (36%) were called active. Another 18% or so got no clear call; they are omitted. This is one part of the list. Unmarked numbers belong to inactive results. Cut-off read from the data, not from the text of the source: active = normalized growth mostly below about 0.91 (no sharp cut-off); inconclusive = no clear call, values can overlap the other calls; inactive = mostly above about 0.92.

Our source for the normalized growth values is PubChem BioAssay AID1159580 (chemical genetic matrix, 2015).

A short description of the assay: chemical genetic growth profiling, strain panel (AID 1159580).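 Note: tested at 20 µM; growth read once vehicle control cultures reached saturation at 30 °C; 1 = growth at the plate median or of vehicle wells; lower values mean less growth of the strain.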 The conditions noted are these: S. cerevisiae deletion strains, growth OD.

`CCCCCCCC/C=C\CCCCCCCC(=O)NCCc1ccc(O)c(O)c1`: the normalized growth is, setting by setting: (locus YAL040C, strain CLN3, stronger effect = lower value) 1.01; (locus YCL061C, strain MRC1 (second series), stronger effect = lower value) 0.987; (locus YDR363W, strain ESC2, stronger effect = lower value) 0.981; (locus YER002W, strain NOP16, stronger effect = lower value) 1; (locus YGR229C, strain SMI1, stronger effect = lower value) 0.811 (active); (locus YMR307W, strain GAS1, stronger effect = lower value) 0.987. Further, the normalized growth (locus YNL153C, strain GIM3, stronger effect = lower value) was 0.811 (active); the normalized growth (locus YNL175C, strain NOP13, stronger effect = lower value) was 0.999; the normalized growth (locus YNL197C, strain WHI3, stronger effect = lower value) is 0.987; the normalized growth (locus YNL224C, strain SQS1, stronger effect = lower value) was 1.02; the normalized growth (locus YOR083W, strain WHI5 (second series), stronger effect = lower value) was 0.876; the normalized growth (locus YPL055C, strain LGE1, stronger effect = lower value) is 1. Where the note is “locus YPL241C, strain CIN2, stronger effect = lower value”, the normalized growth was 0.993.
